# According to ChEMBL document CHEMBL1961873, “Compounds: GSK PKIS; Assays: Nanosyn kinase panel” (2012):
# Key:
# [1] = biological target: T1, Aurora kinase A (Homo sapiens) (UniProt O14965); details: at 1 µM;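 also: values are mean percent inhibition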
# T1 sequence (whole entry): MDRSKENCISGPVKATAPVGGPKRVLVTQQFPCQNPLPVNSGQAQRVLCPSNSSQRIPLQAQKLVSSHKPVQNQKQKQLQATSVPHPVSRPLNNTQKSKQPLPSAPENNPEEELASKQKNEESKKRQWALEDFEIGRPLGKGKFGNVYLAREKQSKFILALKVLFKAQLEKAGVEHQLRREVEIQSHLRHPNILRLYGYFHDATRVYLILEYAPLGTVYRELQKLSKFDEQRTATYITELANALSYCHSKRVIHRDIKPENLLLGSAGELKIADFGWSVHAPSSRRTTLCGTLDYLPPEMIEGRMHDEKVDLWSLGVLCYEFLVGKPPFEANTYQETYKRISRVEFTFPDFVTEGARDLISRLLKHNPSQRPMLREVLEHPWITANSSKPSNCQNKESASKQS
# [2] = biological target: Aurora kinase B (Homo sapiens) (UniProt Q96GD4); details: at 0.1 µM
# [3] = biological target: Aurora kinase B (Homo sapiens) (UniProt Q96GD4); details: at 1 µM
# [4] = biological target: T2, Aurora kinase C (Homo sapiens) (UniProt Q9UQB9); details: at 0.1 µM
# T2 sequence (whole entry): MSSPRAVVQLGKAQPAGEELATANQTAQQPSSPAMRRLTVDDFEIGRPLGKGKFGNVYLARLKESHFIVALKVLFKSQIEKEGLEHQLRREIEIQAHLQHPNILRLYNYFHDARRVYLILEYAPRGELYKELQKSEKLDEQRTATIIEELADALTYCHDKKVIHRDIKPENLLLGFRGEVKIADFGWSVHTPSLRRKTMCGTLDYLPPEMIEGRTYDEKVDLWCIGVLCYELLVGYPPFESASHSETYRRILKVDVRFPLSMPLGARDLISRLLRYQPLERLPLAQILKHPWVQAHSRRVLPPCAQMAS
# [5] = biological target: T2, Aurora kinase C (Homo sapiens); details: at 1 µM
# [6] = biological target: Serine/threonine-protein kinase 10 (Homo sapiens) (UniProt O94804); details: at 0.1 µM
# [7] = biological target: Serine/threonine-protein kinase 10 (Homo sapiens) (UniProt O94804); details: at 1 µM
# [8] = biological target: T3, Mitogen-activated protein kinase kinase kinase kinase 2 (Homo sapiens) (UniProt Q12851); details: at 0.1 µM
# T3 sequence (whole entry): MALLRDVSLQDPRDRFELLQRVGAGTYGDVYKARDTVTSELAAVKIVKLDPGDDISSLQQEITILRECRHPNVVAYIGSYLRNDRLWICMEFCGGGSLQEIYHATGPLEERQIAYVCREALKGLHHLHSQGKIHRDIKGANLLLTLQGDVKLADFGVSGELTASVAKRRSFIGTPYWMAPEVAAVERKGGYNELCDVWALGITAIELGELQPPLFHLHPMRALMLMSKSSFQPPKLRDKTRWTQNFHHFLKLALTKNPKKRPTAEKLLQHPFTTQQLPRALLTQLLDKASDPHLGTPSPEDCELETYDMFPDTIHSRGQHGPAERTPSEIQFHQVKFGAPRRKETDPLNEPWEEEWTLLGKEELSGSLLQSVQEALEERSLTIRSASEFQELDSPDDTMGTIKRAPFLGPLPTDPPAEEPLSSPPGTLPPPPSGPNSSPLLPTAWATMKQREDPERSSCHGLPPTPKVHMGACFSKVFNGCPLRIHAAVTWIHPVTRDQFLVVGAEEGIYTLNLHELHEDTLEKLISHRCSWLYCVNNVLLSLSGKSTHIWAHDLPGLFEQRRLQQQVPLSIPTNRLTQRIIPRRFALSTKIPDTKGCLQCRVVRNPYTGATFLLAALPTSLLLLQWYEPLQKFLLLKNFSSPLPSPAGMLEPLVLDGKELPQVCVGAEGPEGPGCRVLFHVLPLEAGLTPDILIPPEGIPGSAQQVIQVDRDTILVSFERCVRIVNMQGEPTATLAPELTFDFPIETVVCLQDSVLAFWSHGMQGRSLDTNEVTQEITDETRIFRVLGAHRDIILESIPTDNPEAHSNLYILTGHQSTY
# [9] = biological target: T3, Mitogen-activated protein kinase kinase kinase kinase 2 (Homo sapiens); details: at 1 µM
# [10] = biological target: Mitogen-activated protein kinase kinase kinase kinase 4 (Homo sapiens) (UniProt O95819); details: at 0.1 µM
# [11] = biological target: Mitogen-activated protein kinase kinase kinase kinase 4 (Homo sapiens) (UniProt O95819); details: at 1 µM
# [12] = biological target: Dual specificity mitogen-activated protein kinase kinase 1 (Homo sapiens) (UniProt Q02750); details: at 0.1 µM
# [13] = biological target: Dual specificity mitogen-activated protein kinase kinase 1 (Homo sapiens) (UniProt Q02750); details: at 1 µM
# [14] = biological target: Misshapen-like kinase 1 (Homo sapiens) (UniProt Q8N4C8); details: at 0.1 µM
# [15] = biological target: Misshapen-like kinase 1 (Homo sapiens) (UniProt Q8N4C8); details: at 1 µM
# [16] = biological target: T4, Serine/threonine-protein kinase 4 (Homo sapiens) (UniProt Q13043); details: at 0.1 µM
# T4 sequence (whole entry): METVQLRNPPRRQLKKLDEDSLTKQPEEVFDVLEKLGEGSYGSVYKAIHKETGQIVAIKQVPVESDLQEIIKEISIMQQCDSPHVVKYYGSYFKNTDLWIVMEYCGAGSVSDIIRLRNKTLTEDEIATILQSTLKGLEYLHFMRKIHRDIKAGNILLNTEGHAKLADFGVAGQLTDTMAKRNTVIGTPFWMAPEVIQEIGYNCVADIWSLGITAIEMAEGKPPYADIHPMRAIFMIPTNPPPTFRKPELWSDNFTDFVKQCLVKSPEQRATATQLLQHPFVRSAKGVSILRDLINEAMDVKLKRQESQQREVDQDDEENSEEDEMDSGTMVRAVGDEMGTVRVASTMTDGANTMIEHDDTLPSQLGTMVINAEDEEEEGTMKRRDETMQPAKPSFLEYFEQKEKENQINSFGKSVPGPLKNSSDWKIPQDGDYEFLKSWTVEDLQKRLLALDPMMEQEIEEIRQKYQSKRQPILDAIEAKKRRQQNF
# [17] = biological target: T4, Serine/threonine-protein kinase 4 (Homo sapiens); details: at 1 µM
# [18] = biological target: T5, Serine/threonine-protein kinase 3 (Homo sapiens) (UniProt Q13188); details: at 0.1 µM
# T5 sequence (whole entry): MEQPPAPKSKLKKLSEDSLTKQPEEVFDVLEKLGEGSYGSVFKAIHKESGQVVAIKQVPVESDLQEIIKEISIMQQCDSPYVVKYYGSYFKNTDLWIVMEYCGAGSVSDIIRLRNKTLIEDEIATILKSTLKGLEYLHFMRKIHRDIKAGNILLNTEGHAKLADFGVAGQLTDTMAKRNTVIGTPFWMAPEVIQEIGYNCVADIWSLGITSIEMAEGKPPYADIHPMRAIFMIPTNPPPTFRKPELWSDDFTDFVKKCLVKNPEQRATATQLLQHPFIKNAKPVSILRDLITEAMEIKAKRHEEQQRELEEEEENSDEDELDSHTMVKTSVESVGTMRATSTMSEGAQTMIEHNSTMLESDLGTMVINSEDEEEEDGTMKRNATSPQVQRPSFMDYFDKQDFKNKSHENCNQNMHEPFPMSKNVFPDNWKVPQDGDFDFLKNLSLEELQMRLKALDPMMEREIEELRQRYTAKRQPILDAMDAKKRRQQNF
# [19] = biological target: T5, Serine/threonine-protein kinase 3 (Homo sapiens); details: at 1 µM
# [20] = biological target: Serine/threonine-protein kinase 26 (Homo sapiens) (UniProt Q9P289); details: at 0.1 µM
# Serine/threonine-protein kinase 26 (Homo sapiens), sequence (Q9P289 2-416 limits assumed): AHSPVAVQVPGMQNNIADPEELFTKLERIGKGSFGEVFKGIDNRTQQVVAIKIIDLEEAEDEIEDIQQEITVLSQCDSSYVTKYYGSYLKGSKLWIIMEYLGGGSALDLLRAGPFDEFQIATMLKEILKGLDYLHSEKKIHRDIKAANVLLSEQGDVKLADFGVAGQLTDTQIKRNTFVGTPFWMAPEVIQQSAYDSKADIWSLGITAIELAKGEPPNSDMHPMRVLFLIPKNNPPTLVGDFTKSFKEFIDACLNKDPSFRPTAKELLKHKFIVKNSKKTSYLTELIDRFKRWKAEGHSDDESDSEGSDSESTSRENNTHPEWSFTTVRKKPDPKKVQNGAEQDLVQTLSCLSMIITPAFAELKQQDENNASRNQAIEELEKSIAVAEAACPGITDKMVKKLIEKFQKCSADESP
# Aurora kinase B (Homo sapiens), sequence (Q96GD4 whole entry): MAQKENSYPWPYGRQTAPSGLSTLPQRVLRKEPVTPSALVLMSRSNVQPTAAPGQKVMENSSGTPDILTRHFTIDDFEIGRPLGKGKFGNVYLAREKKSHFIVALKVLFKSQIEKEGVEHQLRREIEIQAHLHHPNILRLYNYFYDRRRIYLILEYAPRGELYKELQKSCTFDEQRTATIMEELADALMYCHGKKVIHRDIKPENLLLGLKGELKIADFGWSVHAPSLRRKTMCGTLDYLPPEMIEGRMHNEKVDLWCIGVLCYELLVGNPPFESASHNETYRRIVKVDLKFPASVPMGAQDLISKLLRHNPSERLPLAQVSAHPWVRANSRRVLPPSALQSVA
# Mitogen-activated protein kinase kinase kinase kinase 4 (Homo sapiens), sequence (O95819 2-1239 limits assumed): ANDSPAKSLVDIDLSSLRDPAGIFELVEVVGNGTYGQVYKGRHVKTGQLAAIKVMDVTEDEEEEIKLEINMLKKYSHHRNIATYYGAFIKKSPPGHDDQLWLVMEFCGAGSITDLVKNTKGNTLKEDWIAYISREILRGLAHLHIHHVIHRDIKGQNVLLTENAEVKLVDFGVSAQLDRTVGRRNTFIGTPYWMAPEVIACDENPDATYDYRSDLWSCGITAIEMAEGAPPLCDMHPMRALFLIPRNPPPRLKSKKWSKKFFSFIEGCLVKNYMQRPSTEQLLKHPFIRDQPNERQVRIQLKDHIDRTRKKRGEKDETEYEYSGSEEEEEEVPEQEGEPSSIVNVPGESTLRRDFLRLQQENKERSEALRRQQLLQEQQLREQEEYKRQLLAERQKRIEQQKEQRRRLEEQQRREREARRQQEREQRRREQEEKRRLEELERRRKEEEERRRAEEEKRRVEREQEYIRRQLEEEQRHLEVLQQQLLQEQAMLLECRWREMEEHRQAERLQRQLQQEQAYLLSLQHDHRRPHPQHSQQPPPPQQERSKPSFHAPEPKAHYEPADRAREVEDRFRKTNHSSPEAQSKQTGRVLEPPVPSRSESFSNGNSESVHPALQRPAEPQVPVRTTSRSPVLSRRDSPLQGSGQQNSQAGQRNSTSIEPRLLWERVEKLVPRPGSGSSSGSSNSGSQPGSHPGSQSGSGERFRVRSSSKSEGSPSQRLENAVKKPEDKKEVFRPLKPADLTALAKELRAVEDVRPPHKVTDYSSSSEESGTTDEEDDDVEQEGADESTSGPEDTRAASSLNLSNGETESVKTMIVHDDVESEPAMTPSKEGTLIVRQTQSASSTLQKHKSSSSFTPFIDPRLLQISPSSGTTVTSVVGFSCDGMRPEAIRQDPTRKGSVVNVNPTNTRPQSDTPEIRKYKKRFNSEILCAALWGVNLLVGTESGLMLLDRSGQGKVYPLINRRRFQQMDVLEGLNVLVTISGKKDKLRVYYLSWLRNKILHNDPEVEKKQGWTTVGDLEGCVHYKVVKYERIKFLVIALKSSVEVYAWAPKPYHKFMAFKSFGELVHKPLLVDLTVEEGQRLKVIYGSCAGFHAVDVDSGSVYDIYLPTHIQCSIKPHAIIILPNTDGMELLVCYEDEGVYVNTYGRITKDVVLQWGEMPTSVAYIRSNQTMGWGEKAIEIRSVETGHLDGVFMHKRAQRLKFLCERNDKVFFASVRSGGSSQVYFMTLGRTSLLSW
# Dual specificity mitogen-activated protein kinase kinase 1 (Homo sapiens), sequence (Q02750 whole entry): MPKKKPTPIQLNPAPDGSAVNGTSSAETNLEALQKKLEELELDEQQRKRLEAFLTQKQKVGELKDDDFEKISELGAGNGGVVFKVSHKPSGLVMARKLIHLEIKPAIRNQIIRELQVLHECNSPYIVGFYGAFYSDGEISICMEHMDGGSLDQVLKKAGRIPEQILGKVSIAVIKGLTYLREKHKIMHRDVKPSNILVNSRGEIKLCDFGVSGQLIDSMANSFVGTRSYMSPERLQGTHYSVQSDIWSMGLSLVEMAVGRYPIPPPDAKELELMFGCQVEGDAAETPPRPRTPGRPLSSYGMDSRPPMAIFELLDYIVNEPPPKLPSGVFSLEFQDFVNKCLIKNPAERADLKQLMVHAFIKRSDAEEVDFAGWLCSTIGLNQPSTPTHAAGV
# Misshapen-like kinase 1 (Homo sapiens), sequence (Q8N4C8 whole entry, looked up): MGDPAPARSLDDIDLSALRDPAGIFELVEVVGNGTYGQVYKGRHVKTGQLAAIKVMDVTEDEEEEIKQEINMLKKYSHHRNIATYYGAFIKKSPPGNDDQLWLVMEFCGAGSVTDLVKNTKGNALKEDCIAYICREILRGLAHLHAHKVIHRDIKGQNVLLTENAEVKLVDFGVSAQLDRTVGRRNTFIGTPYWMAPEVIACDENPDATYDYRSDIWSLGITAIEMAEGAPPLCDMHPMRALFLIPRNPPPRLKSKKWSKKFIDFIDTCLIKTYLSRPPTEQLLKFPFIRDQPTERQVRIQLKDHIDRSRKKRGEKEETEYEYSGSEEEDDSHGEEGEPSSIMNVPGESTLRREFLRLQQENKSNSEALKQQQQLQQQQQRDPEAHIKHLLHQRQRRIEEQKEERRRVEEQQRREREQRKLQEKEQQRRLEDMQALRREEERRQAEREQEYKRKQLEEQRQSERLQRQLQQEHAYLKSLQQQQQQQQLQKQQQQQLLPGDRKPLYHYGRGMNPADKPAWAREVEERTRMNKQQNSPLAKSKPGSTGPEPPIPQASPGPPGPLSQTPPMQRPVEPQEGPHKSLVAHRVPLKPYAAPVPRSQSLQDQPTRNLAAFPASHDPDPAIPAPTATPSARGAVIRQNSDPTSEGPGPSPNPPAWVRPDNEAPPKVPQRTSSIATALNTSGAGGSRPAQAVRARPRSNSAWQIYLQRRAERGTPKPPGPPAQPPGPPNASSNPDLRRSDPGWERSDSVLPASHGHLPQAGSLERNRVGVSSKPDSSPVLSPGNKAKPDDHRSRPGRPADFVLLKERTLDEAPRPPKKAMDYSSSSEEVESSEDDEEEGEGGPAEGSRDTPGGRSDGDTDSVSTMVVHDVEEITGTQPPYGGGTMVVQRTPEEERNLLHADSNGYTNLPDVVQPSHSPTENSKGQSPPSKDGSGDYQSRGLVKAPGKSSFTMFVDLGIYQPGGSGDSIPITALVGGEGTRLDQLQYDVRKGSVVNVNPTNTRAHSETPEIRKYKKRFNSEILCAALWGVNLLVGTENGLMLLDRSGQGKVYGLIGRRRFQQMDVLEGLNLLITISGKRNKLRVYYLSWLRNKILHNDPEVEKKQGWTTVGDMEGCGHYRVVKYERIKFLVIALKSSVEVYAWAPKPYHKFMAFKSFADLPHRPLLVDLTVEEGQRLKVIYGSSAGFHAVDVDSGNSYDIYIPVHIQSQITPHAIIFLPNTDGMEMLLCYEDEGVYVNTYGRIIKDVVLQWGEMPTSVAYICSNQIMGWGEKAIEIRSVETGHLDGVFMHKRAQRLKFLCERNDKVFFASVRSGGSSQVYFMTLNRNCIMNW
# Serine/threonine-protein kinase 10 (Homo sapiens), sequence (O94804 whole entry, looked up): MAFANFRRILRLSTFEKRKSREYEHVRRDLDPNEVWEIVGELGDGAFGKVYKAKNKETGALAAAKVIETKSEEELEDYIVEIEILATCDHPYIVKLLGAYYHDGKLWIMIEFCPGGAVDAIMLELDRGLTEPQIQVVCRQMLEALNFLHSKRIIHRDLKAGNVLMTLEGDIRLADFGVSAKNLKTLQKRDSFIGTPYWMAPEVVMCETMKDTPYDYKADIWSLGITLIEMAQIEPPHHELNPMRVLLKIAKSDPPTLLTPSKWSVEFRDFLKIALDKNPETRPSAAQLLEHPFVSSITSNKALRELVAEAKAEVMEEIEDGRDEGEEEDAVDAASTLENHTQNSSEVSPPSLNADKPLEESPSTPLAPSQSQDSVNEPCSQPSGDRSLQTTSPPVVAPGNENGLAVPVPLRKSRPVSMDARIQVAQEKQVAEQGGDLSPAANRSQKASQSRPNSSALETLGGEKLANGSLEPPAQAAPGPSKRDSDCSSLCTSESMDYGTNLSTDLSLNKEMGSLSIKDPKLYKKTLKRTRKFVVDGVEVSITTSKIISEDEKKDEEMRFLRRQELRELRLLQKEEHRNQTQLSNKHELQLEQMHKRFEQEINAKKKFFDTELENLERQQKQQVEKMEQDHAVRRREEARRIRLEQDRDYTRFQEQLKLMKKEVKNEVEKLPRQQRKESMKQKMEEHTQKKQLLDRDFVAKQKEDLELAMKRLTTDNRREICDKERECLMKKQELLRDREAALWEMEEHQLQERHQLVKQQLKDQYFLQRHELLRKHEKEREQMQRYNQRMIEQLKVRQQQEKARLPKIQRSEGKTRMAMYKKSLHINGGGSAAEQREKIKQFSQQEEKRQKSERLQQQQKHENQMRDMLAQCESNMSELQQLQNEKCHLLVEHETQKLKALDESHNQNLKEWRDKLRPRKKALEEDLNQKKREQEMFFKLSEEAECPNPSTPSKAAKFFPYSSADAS
Structure (SMILES),inhibition [1] [%],inhibition [2] [%],inhibition [3] [%],inhibition [4] [%],inhibition [5] [%],inhibition [6] [%],inhibition [7] [%],inhibition [8] [%],inhibition [9] [%],inhibition [10] [%],inhibition [11] [%],inhibition [12] [%],inhibition [13] [%],inhibition [14] [%],inhibition [15] [%],inhibition [16] [%],inhibition [17] [%],inhibition [18] [%],inhibition [19] [%],inhibition [20] [%]
CC(C)c1ccc(Nc2nccc(-c3cnn4ncccc34)n2)cc1,65.8,7.65,43.1,5.11,74.6,3.13,8.29,1.97,23.4,4.8,18.7,2.79,9.57,3.97,14.6,4.71,20.1,5.07,18.6,0.23
COc1cc2ncnc(Nc3ccc(C)c(O)c3)c2cc1OC,7.23,4.5,8.54,1.17,4.32,21.1,70.1,2.26,5.63,7.16,21.4,6.11,5.54,9.75,18,5.24,9.47,5.84,8.26,-1.09
OCc1ccc(-c2nc(-c3ccccn3)c(-c3ccc4c(c3)OCO4)[nH]2)cc1,11,6.24,11.7,3.67,12.5,6.01,4.97,1.15,2.87,5.21,6.4,5.12,4.13,5.77,7.23,6.59,6.27,8.49,4.84,-1.45
c1ccc(Nc2ncc(-c3ccccc3)o2)cc1,15.2,3.84,10.3,0.81,16,3.84,9.44,1.03,5.7,5.9,25.9,5.07,4.19,6.17,19,2.36,4.87,4.89,6.36,-1.38
O=C(Nc1ccc(Oc2ccc3[nH]c(NC(=O)c4ccco4)nc3c2)cc1)Nc1cc(C(F)(F)F)ccc1F,15.1,5.43,38.8,8.04,82.4,35.6,76.7,2.98,28.9,0.47,5.1,0.55,1.24,0.49,-0.52,-0.01,0.17,-1.13,-0.98,0.66
CC(C)c1ccc2c(c1)NC(=O)/C2=N/Nc1ccc(S(N)(=O)=O)cc1,8.05,1.3,7,-4.39,6.7,-0.47,2.14,2.41,2.01,12.8,62.3,0.83,1.72,10.1,48.9,1.52,11.2,1.12,9.13,-0.9
Cc1ccc2c(-c3ccnc(Nc4cccc(C(F)(F)F)c4)n3)c(-c3ccccc3)nn2n1,6.06,5.03,7.6,3.89,9.67,8.49,11.5,-0.05,9.38,7.07,46.8,5.35,7.59,8.79,38.2,3.51,7.31,5.68,6.69,0.2
COc1cccc(-n2nc(C)c3c(N/N=C(\C)c4ccncc4)ncnc32)c1,0.79,2.73,3.95,0.6,4.15,0.54,3.61,-0.39,0.32,1.37,4.83,-0.14,-0.11,1.43,6.12,1.29,1.63,1.78,3.56,-0.95
NS(=O)(=O)c1ccc(-c2cc3ccncc3cc2OCc2ccccc2)cc1,7.25,2.9,4.42,-0.1,-6.92,3.53,9.35,-0.94,2.03,5.89,6.71,4.49,3.72,2.78,5.92,5.08,7.76,5.7,5.97,0.92
Cc1nc(-c2ccccc2)n2nc(NCCCN3CCOCC3)ncc12,5.63,1.82,8.37,1.43,12.1,4.62,7.49,2.45,2.48,1.62,5.45,2.79,4.46,4.74,5.12,1.32,4,2.92,4.68,–
COc1cccc(-n2ncc3c(N/N=C/c4ccc(S(C)(=O)=O)cc4)ncnc32)c1,28.4,9.58,42.4,0.72,12.2,6.63,16.3,0.47,0.9,16.2,59.4,1.79,1.58,13.4,50.3,1.66,4.3,0.59,2.91,1.71
CN(C)CCCn1c(-c2nonc2N)nc2cnccc21,6.09,3.93,4.46,0.95,6.01,3.09,6.11,2.05,4.37,5.05,6.52,4.6,3.75,5.65,6.29,4.23,4.03,3.78,4.52,-1.82
NS(=O)(=O)c1ccc(N/N=C2\C(=O)Nc3ccc(Cl)cc32)cc1,26.8,3.68,6.25,1.97,5.64,6.82,6.74,0.49,3.26,25.7,75.5,5.27,5.11,18.5,65.7,21.2,67.5,16.8,56.9,1.38
CN(C)C(=O)O[C@@H]1CN[C@@H](C#Cc2cc3ncnc(Nc4ccc(OCc5cccc(F)c5)c(Cl)c4)c3s2)C1,8.44,2.09,5.86,0.89,14,1.67,6.26,0.47,2.35,2.96,6.27,-0.21,0.83,2.49,6.17,-1.32,0.53,-2.45,-0.68,0.14
CN(c1ccc(NC(=O)Nc2ccc(OC(F)(F)F)cc2)cc1)c1ccnc(Nc2cccc(S(N)(=O)=O)c2)n1,76.8,63.9,79,30.7,96.5,26,70.4,18.4,69.5,24.4,85.1,3.84,13.7,24.3,80.3,2.75,9.45,4.46,6.49,-1.04
Cc1cc(-c2ccccn2)cc(C)c1/C=C/c1cncc(-c2nn[nH]n2)c1,5.71,2.09,7.42,4.2,19.6,6.35,13.7,-1.16,3.53,2.48,13.5,3.04,4.93,2.69,9.19,3.88,8.04,3.7,7.75,-1.78
COC(=O)c1cncc(/C=C/c2c(C)cc(O)cc2C)c1,8.18,2.38,9.6,2.3,-1.31,5.36,26.2,0.34,4.75,3.73,18.8,4.72,4.21,5.24,14.9,7.04,9.84,7.02,9.92,-1.08
